PubChem BioAssay AID1345085 (National Center for Advancing Translational Sciences (NCATS), 2018)
Inconclusive results are not listed. Calls of active or inactive are those of the source. Calls come from the whole dose curve; as a rule, active = well fitted cell-killing curve with a large enough effect; inconclusive = small, poorly fitted or top-dose-only effect, or effect the other way; inactive = no such curve, though single readings can be large or run the other way.

system: HeLa; experiment: Confirmatory qHTS for gynecologic anti-cancer compounds from libraries of approved drugs and bioactive compounds; details: gynecologic cancer cell panel viability, ATPlite luminescence, 48 h; series mostly up to 57.6 µM; note: nearly all actives have a fitted effect of over 55% in size
How it was run: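 1,000 cells/well; 16 h pre-incubation 37 C, 5% CO2; pin-transferred cpd in DMSO, 11 conc (1:3), 57.5 uM–0.977 nM; 48 h; ATPlite, 15 min RT; luminescence → IC50.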
Potency is the fitted concentration of half-maximal effect.

With Cn1cc(-c2[nH]c3cc(NC(=O)[C@H](N)C4CCCCC4)cc4c3c2C=NNC4=O)cn1 as the compound, how does the Potency read?
The Potency was 1720 nM (active).

CCC1C(=O)N(C)c2cnc(Nc3ccc(C(=O)NC4CCC(N5CCN(CC6CC6)CC5)CC4)cc3OC)nc2N1C(C)C (centres undefined) was tested. Which Potency did it give?
The Potency was 38.5 nM (active).

How did the Potency turn out when Nc1ccc(C(=O)Nc2cccc(-c3nc(N4CCOCC4)c4oc5ncccc5c4n3)c2)cn1 was run?
The Potency was 7690 nM (active).

Which Potency does the source give for CCN(CC)CCCC(C)Nc1ccnc2cc(Cl)ccc12 (centres undefined) here?
The Potency was “inactive”.

With COc1cc2c(cc1-c1c(C)noc1C)ncc1[nH]c(=O)n(C(C)c3ccccn3)c12 (centres undefined) as the compound, how does the Potency read?
The Potency was 544 nM (active).

CC1=C(/C=C/C(C)=C/C=C/C(C)=C/C(=O)Nc2ccc(O)cc2)C(C)(C)CCC1 was tested. Which Potency did it give?
Its Potency is 24300 nM (active).

How did the Potency turn out when COc1cc(N2CCC(N3CCN(C)CC3)CC2)ccc1Nc1ncc(Cl)c(Nc2ccccc2S(=O)(=O)C(C)C)n1 was run?
The Potency was 769 nM (active).

With Cc1cnc(Nc2ccc(CN3CCOCC3)cc2)nc1Nc1cccc(S(=O)(=O)NC(C)(C)C)c1 as the compound, how does the Potency read?
Its Potency is 2170 nM (active).

Which Potency does the source give for O=C1N(c2ccccc2)c2ccccc2C1(Cc1ccncc1)Cc1ccncc1 here?
The Potency was “inactive”.

Which Potency does the source give for Cn1cnc([N+](=O)[O-])c1Sc1ncnc2nc[nH]c12 here?
Its Potency is 4850 nM (active).

How did the Potency turn out when COc1cc(-c2nn(C3CCC(N4CCN(C(C)=O)CC4)CC3)c3ncnc(N)c23)ccc1NC(=O)c1cc2ccccc2n1C (centres undefined) was run?
The Potency was 30600 nM (active).

How did the Potency turn out when CC(C)CC(=O)Nc1n[nH]c2c1CN(C(=O)C1CCN(C)CC1)C2(C)C was run?
Its Potency is 3430 nM (active).

How did the Potency turn out when Cc1csc(NC(=O)c2sc3nc4c(c(C(F)(F)F)c3c2N)CCC4)n1 was run?
Its Potency is 1930 nM (active).

For CCCCc1oc2ccccc2c1C(=O)c1cc(I)c(OCCN(CC)CC)c(I)c1, which Potency is on record?
The Potency was 50100 nM (active).

Cc1nc2ccc(CN(C)c3ccc(C(=O)NC(CCC(=O)O)C(=O)O)s3)cc2c(=O)[nH]1 (centres undefined) was tested. Which Potency did it give?
The Potency was 54.4 nM (active).

How did the Potency turn out when Cc1ccc2nc(N)[nH]c(=O)c2c1Sc1ccncc1 was run?
The Potency was 8630 nM (active).

How did the Potency turn out when CNc1nccc(-c2cccnc2Oc2cc(C(=O)Nc3cccc(C(F)(F)F)c3)ccc2C)n1 was run?
Its Potency is 15300 nM (active).

For Cc1cc(Nc2nc(N[C@@H](C)c3ccc(F)cc3)c(C#N)cc2F)n[nH]1, which Potency is on record?
The Potency was 1090 nM (active).

CCN1CCN(Cc2ccc(-c3cc4c(NC(C)c5ccccc5)ncnc4[nH]3)cc2)CC1 (centres undefined) was tested. Which Potency did it give?
Its Potency is 30600 nM (active).

With Cn1cnc2c(F)c(Nc3ccc(Br)cc3F)c(C(=O)NOCCO)cc21 as the compound, how does the Potency read?
Its Potency is “inactive”.

Which Potency does the source give for Cc1ccc(C(=O)Nc2ccc(CN3CCN(C)CC3)c(C(F)(F)F)c2)cc1C#Cc1cnc2cccnn12 here?
The Potency was 1720 nM (active).

CN[C@@H](C)C(=O)N[C@H]1CN(C(=O)CC(C)C)CC[C@H]2CC[C@@H](C(=O)NC(c3ccccc3)c3ccccc3)N2C1=O was tested. Which Potency did it give?
The Potency was “inactive”.

Which Potency does the source give for O=C(CCCCCCNC(=O)c1cnc(N(c2ccccc2)c2ccccc2)nc1)NO here?
The Potency was 7690 nM (active).

CCn1cc(-c2ccnc3[nH]c(-c4cccc(CN(C)C)c4)cc23)c(-c2ccc(NC(=O)N(C)C)cc2)n1 was tested. Which Potency did it give?
Its Potency is 2980 nM (active).

Which Potency does the source give for CC(C)C[C@H](NC(=O)[C@@H](NC(=O)c1cccc(-c2ccccc2)n1)[C@@H](C)O)B(O)O here?
The Potency was 24300 nM (active).

CC[C@]1(O)C[C@H]2CN(CCc3c([nH]c4ccccc34)[C@@](C(=O)OC)(c3cc4c(cc3OC)N(C=O)[C@H]3[C@@](O)(C(=O)OC)[C@H](OC(C)=O)[C@]5(CC)C=CCN6CC[C@]43[C@@H]65)C2)C1 was tested. Which Potency did it give?
The Potency was 273 nM (active).

How did the Potency turn out when O=C(Nc1cn[nH]c1-c1nc2ccc(CN3CCOCC3)cc2[nH]1)NC1CC1 was run?
The Potency was 43.2 nM (active).

Which Potency does the source give for CC(C)C[C@H](NC(=O)[C@H](CCc1ccccc1)NC(=O)CN1CCOCC1)C(=O)N[C@@H](Cc1ccccc1)C(=O)N[C@@H](CC(C)C)C(=O)[C@@]1(C)CO1 here?
The Potency was 10900 nM (active).

How did the Potency turn out when O=C(O)C1(Cc2cccc(Nc3nccs3)n2)CCC(Oc2cccc(Cl)c2F)CC1 (centres undefined) was run?
The Potency was 1220 nM (active).

With Oc1cn2c(n1)Nc1ccc(Cl)c(Cl)c1C2 as the compound, how does the Potency read?
Its Potency is 10.6 nM (active).

COc1cc2c(Nc3ccc(NC(=O)c4ccccc4)cc3)ncnc2cc1OCCCN1CCOCC1 was tested. Which Potency did it give?
Its Potency is 21700 nM (active).

Which Potency does the source give for O=C(NOCC1CC1)c1ccc(F)c(F)c1Nc1ccc(I)cc1Cl here?
The Potency was 9680 nM (active).

For CCc1c2c(nc3ccc(OC(=O)N4CCC(N5CCCCC5)CC4)cc13)-c1cc3c(c(=O)n1C2)COC(=O)[C@]3(O)CC, which Potency is on record?
Its Potency is “inactive”.

Which Potency does the source give for Nc1ccccc1NC(=O)c1ccc(CNc2nccc(-c3cccnc3)n2)cc1 here?
Its Potency is 1530 nM (active).
